Pf growth 96h = Primary qHTS for delayed death inhibitors of the malarial parasite plastid, 96 hour incubation. Potency, µM (top dose mostly 28.7 µM), for the others: at the highest dose activity change, negative = inhibition, most hits filed as inhibitors. 6.9% of 320,000 active. P. falciparum luciferase reporter growth, 96 h; also: % is scaled to controls: 0 for no effect and ±100 for the full control effect
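P. falciparum expressing integrated firefly luciferase, in erythrocytes at 2% hematocrit, 0.05% parasitemia, incubated with compounds 96 h at 37 C, 5% CO2. Growth inhibition read as loss of luminescence; two-generation exposure targets delayed-death apicoplast inhibitors.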
AMA1 RON2 block = qHTS for Inhibitors of AMA1-RON; Towards Development of Antimalarial Drug Lead: Primary Screen | AlphaScreen AMA1-biotinylated RON2 peptide binding | Potency, µM (doses to about 58.2 µM), inactives show at the top dose activity change, negative = inhibition, hits mostly inhibitors | 0.2% of 360,000 active;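 also: 0% = vehicle wells and -100% = peptide control; nearly all actives have a fitted effect of over 45% in size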
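AMA1 (3D7) with his tag at 25 nM final met compounds first, then biotinylated RON2 peptide at 25 nM; detection used donor plus acceptor beads, 10 µg/mL apiece, read by AlphaScreen after 30 min at room temperature.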
NS1 function inh = qHTS Assay for Inhibitors of Influenza NS1 Protein Function | Potency, µM (series often up to 46.1 µM), without a hit: at the top dose activity, positive = more growth | 0.4% of 270,000 active | AID 2326, 2010; calls by dose curve; also: actives are rising curves; nearly all actives have a fitted effect of over 50% in size
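S. cerevisiae expressing influenza A NS1, grown in glucose, washed, then diluted 1:100 into pH 6.0 -URA galactose medium with 23 nl compound. Growth recovery read as OD600; NS1-free strain serves as control.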
Pf growth 48h = Primary qHTS for delayed death inhibitors of the malarial parasite plastid, 48 hour incubation; Potency, µM (highest dose often 28.7 µM), for inactives: at the top dose activity change, negative = inhibition, most hits filed as inhibitors; AID 504832, 2011; P. falciparum luciferase growth in erythrocytes, 48 h; 5.9% of 310,000 active; also: % is scaled to controls: 0 for no effect and ±100 for the full control effect
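Erythrocytes infected with P. falciparum carrying an integrated firefly luciferase reporter (2% hematocrit, 0.1% parasitemia final) were exposed to compounds in RPMI 1640 with 0.5% Albumax at 37 C, 5% CO2. Growth inhibition was scored as reduced luminescence.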
Sm TGR inh = qHTS Assay for the Inhibitors of Schistosoma Mansoni Peroxiredoxins | Schistosoma mansoni thioredoxin glutathione reductase (TGR), Q962Y6 | purified TGR, DTNB reduction, TNB absorbance 405 nm | Potency, µM (titrated, usually from 114 µM), for inactives: at the top dose activity change, negative = inhibition, hits mostly inhibitors | AID 485364, 2010 | 3% of 360,000 active; also: % is scaled to controls: 0 for no effect and ±100 for the full control effect; nearly all actives have a fitted effect of over 60% in size
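TGR 20 nM + NADPH 100 uM (dispensed conc.), cpd preinc 15 min RT; start with NADPH (500 uM addition) then DTNB (15 mM addition). Kinetic TNB absorbance, 405 nm filter. Four-parameter Hill fit across titration.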
The depositor's hits bear a star; ? = inconclusive; · = no result given; [ ] = remark or other dose. Only some compounds are listed: those with a hit (about 11% of all), similar ones and a draw of the others. Unless noted, calls follow the shape of the dose curve; as a rule, active = well fitted curve in the direction sought with a large enough effect; inconclusive = small, poorly fitted or top-dose-only effect, or another doubt; inactive = no such curve, though single readings can be large; an effect the other way counts as inactive or inconclusive. Potency is read from the fitted curve at half-maximal effect.

SMILES	Pf growth 96h	AMA1 RON2 block	NS1 function inh	Pf growth 48h	Sm TGR inh
CCc1nc2ccc(C(=O)N3CCN(c4cccc(C(F)(F)F)c4)CC3)cc2nc1CC	?	-6%	16%	-17%	7%
C=CCn1c(SCc2n[nH]c(=S)n2-c2ccccc2)nnc1-c1ccccc1	6.6µM*	57%	-1%	-13%	23%
CN1C(=O)C(O)(CC(=O)c2cccc(-n3cccc3)c2)c2ccccc21 (stereo not given)	-2%	?	-9%	9.3µM*	0%
Cc1ccc(NC(=O)CCNC(=O)c2ccccc2Cl)cc1S(=O)(=O)N1CCCCCC1	?	-3%	·	?	-19%
CC(=O)c1c(C)[nH]c(C(=O)CSc2nnc(-c3cccs3)n2Cc2ccccc2)c1C	·	-10%	?	9.3µM*	-26%
COc1ccc(C(=O)C(CCC(CNC(C)(C)C)C(=O)c2ccc(OC)cc2)CNC(C)(C)C)cc1 (stereo not given)	?	0%	-2%	7.4µM*	?
COc1ccc(/C=C2\SC(=N)N(c3nccs3)C2=O)cc1OC	?	111%	-11%	?	4%
OC(CNCc1ccc2c(c1)OCO2)COc1ccc(F)cc1 (stereo not given)	9%	-5%	1%	1%	13%
COc1cc(/C=C/c2ccc3cccc(O)c3n2)cc(Cl)c1OC	3.7µM*	69%	-3%	-5%[0.00184 µM]	-23%
Nc1ccccc1NC1CCCCC1	?	?	·	-19%	-5%
O=C(Nc1cccc(F)c1)C1CCCN(S(=O)(=O)c2cccc3cccnc23)C1 (stereo not given)	?	1%	2%	9.3µM*	12%
Cc1ccc2nc(SCC(=O)Nc3ccccc3N3CCOCC3)c(C#N)cc2c1	?	-10%	1%	7.4µM*	-7%
CC(=O)Nc1ccc(S(=O)(=O)N2CCSC2C(=O)O)cc1 (stereo not given)	12µM*	3%	5%	·	1%
Cc1nn(-c2ccccc2)c(Cl)c1C(=O)N(C)c1nc(-c2ccc(F)cc2)cs1	7.4µM*	·	1%	22%	-2%
CC1(C(=O)Nc2ccc3c(c2)OCCO3)CSCC(=O)N1C1CC1 (stereo not given)	·	3%	·	·	·
COc1ccc(CCC(=O)Nc2cccc(S(=O)(=O)N3CCOCC3)c2)cc1OC	-6%	26%	·	-10%	4%
CC(C)(C)NC(=O)CSc1nc2ccccc2c(=O)[nH]1	77%	-9%	1%	12µM*	7%
CCOc1cc(C2Nc3cccc4cccc(c34)N2)ccc1O	-27%	-10%	15%	·	11µM*
CN(CC(=O)OCC(=O)NC1CCCC1)S(=O)(=O)c1ccc(Cl)cc1	·	0%	·	·	·
CCOc1ccc(S(=O)(=O)N2CCCCC2)cc1NC(=O)CCNC(=O)c1ccco1	?	8%	·	3.3µM*	-3%
O=C(N/N=C/c1ccc2c(c1)OCO2)C1CC1	96%	26%	-16%	108%	7%
O=C(CSc1nnc(COc2ccc(Cl)cc2)o1)Nc1ccc(N2CCOCC2)cc1	18%	-2%	·	40%	-13%
CC1CCC(NC(=O)CN(C)CC(=O)Nc2ccc(F)cc2)CC1 (stereo not given)	-17%	2%[11.6 µM]	·	?	-3%
CC1CCN(c2ccc(NC(=O)C3CCCN3S(=O)(=O)c3ccc(F)cc3)cc2)CC1 (stereo not given)	12µM*	-12%	·	?	-21%
Nc1c(N(Cc2ccco2)C(=O)c2ccc(Br)cc2)c(=O)[nH]c(=O)n1Cc1ccccc1	2%	-2%	·	?	35µM*
SMILES	Pf growth 96h	AMA1 RON2 block	NS1 function inh	Pf growth 48h	Sm TGR inh
O=C(Nc1c(C(=O)Nc2ccc(F)cc2)oc2ccccc12)c1cc2ccccc2o1	·	·	·	·	6%
C=CCCCCCCCC(=O)OC	6%	17%	4%	?	50µM*
COc1ccc(NC(=O)N2CCC(CO)(CC3CCCCO3)CC2)c(OC)c1 (stereo not given)	-12%	-3%	5%	1%	0%
CC(=O)NC(CC(C)C)C(=O)O (stereo not given)	·	-5%	·	·	·
CCOC(=O)c1ccc(-n2c(CN3CCC(O)CC3)nc3ccc([N+](=O)[O-])cc3c2=O)cc1	87%	19%	4%	?	13µM*
CCOC(=O)C(=Cc1ccc(Br)cc1)C(=O)OCC	?	16%	-114%	?	3.5µM*
COc1ccc(CCN(C)S(=O)(=O)c2cn(C)c(=O)n(C)c2=O)cc1OC	-21%	2%	·	8%	0%
COc1ccc(C(=O)N2CCOC2CNC(=O)C(=O)NCc2ccccc2)cc1 (stereo not given)	·	-18%	·	·	·
O=C(COc1cc(Cl)ccc1Cl)N1CCNC1=O	23%	0%	·	?	-8%
COc1cc(CCCN2C(N)=NC[C@H]2Cc2ccc(O)cc2)cc(OC)c1OC	2.3µM*	4%	-6%	8.3µM*	6%
CC(C)C(C(=O)O)N1C(=O)C2C3CCC(C3)C2C1=O (stereo not given)	·	9%	·	·	·
O=C1CC(Sc2nnc(-c3ccccc3)o2)C(=O)N1c1ccccc1 (stereo not given)	·	10%	-83%	60%	3.5µM*
Cn1c(=O)c(C(=S)NC(=O)C2CC2)c(N)n(Cc2ccccc2)c1=O	31%	·	16%	9.3µM*	6%
CCc1ccc(C(=O)C(C)OC(=O)Cc2n[nH]c(=O)c3ccccc23)cc1 (stereo not given)	11%	-3%	1%	-10%	0%
COc1ccc(-c2cc(-c3ccc(O)cc3)nc(N)c2C#N)cc1	-19%	30%	-14%	?	-20%
COc1ccc(-c2cc(C(=O)Oc3ccc(C#N)cc3)no2)cc1	·	·	·	·	12%
Cc1ccc(NC(=O)C2=CCN(S(=O)(=O)c3ccc(F)cc3)CC2)c(C)c1	0.33µM*	-11%	3%	13%	-5%
O=c1c2oc3ccccc3c2n(Cc2ccc(Cl)cc2)c(=O)n1Cc1ccccc1	·	·	·	·	21%
COc1cc(O)c(C(CC(=O)N2CCCCC2)c2ccc(N(C)C)cc2)c(OC)c1 (stereo not given)	23%	-29%	-39%	17%	-11%
COc1cc(O)c(C(CCN2CCCC(C)C2)c2ccc3c(c2)OCO3)c(OC)c1 (stereo not given)	0.59µM*	-23%	-9%	0.66µM*	-13%
NC(=O)c1c(NC(=O)CN2C(=O)CCC2=O)sc2c1CCCCC2	42%	-4%	-30%	19%	3%
O=S(=O)(c1ccc(F)c(F)c1)N1CCC2(CC1)OCCO2	71%	2%	6%	52%	2%

High-throughput results deposited in PubChem by National Center for Advancing Translational Sciences (NCATS).
